About 7,900 targets were measured; listed, in parts, are those with a hit and a random draw of the rest. About 0.6% of all pairs of compound and target were hits. A number with no mark means an inactive call.
Key:
Experiment in all cases: log2 fold change, soluble protein after heating vs DMSO (PISA); higher = thermal stabilisation; K562 cells, 10 uM, 30 min; active = over 0.2 and 3.5 SD of the protein, either way, in both replicates (recomputed)
[1] = compound: Cc1ccc(NC(=O)c2ccc(CN3CC[C@H](N(C)C)C3)c(C(F)(F)F)c2)cc1Nc1nccc(-c2cncnc2)n1 [bafetinib]
Method in brief: (§1)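 K562 cells at 2×10^6 cells/mL were given 10 μM compound for 30 min. Aliquots then went through 3 min of heating across 48°C-58°C, were pooled, and were extracted in PBS with 0.5% NP-40 at 4°C, and the supernatant after 21,000xg for 90 min was quantified by TMTpro 16plex LC-MS/MS with channel sums equalised. Thermal stability relative to control samples, from duplicates, is given as log2 fold change.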

[2] = compound: Cc1cccc(CC(=O)N2CCc3c2ccc(-c2cn(C)c4ncnc(N)c24)c3F)n1
Method in brief: as §1

[3] = compound: Cc1cn(-c2cc(NC(=O)c3ccc(C)c(Nc4nccc(-c5cccnc5)n4)c3)cc(C(F)(F)F)c2)cn1 [nilotinib]
Method in brief: as §1

[4] = compound: Cc1nc(Nc2n[nH]c3c2CN(C(=O)N[C@H](CN(C)C)c2ccccc2)C3(C)C)c2sccc2n1
Method in brief: as §1

[5] = compound: Cc1nc(Nc2ncc(C(=O)Nc3c(C)cccc3Cl)s2)cc(N2CCN(CCO)CC2)n1 [dasatinib]
Method in brief: as §1

[6] = compound: Cc1ncc(-c2ccnc(Nc3ccc(S(C)(=O)=O)cc3)n2)n1C(C)C
Method in brief: as §1

[7] = compound: Cn1cc(-c2ccc3c(c2)CCN3C(=O)Cc2cccc(C(F)(F)F)c2)c2c(N)ncnc21
Method in brief: as §1

[8] = compound: Cn1cc(-c2ccc3nnc(C(F)(F)c4ccc5ncccc5c4)n3n2)cn1
Method in brief: as §1

[9] = compound: Cn1cncc1[C@@](N)(c1ccc(Cl)cc1)c1ccc2c(c1)c(-c1cccc(Cl)c1)cc(=O)n2C [tipifarnib]
Method in brief: as §1

[10] = compound: FC(F)(F)c1ccc(/C=C/c2nc(COc3ccc(CCCCn4ccnn4)cc3)co2)cc1 [mubritinib]
Method in brief: as §1

[11] = compound: NC(=O)Nc1cc(-c2cccc(F)c2)sc1C(=O)N[C@H]1CCCNC1
Method in brief: as §1

[12] = compound: NC(=O)c1cnc(N[C@@H]2CCCC[C@@H]2N)nc1Nc1cccc(-n2nccn2)c1
Method in brief: as §1

[13] = compound: NC1(c2ccc(-c3nc4ccn5c(=O)[nH]nc5c4cc3-c3ccccc3)cc2)CCC1
Method in brief: as §1

[14] = compound: NCC(=O)Nc1ccc(-n2nc(C(F)(F)F)cc2-c2ccc3c(ccc4ccccc43)c2)cc1
Method in brief: as §1

[15] = compound: Nc1ccccc1NC(=O)c1ccc(CNC(=O)OCc2cccnc2)cc1 [entinostat]
Method in brief: as §1

[16] = compound: O=C(CCCCCCC(=O)Nc1ccccc1)NO [vorinostat]
Method in brief: as §1

[17] = compound: O=C(CCCCCCNC(=O)c1cnc(N(c2ccccc2)c2ccccc2Cl)nc1)NO [citarinostat]
Method in brief: as §1

[18] = compound: O=C(O)c1ccc2c(c1)nc(Nc1cccc(Cl)c1)c1ccncc12 [silmitasertib]
Method in brief: as §1

[19] = compound: O=C1NC(=O)C(c2cnc3ccccn23)=C1c1cn2c3c(cc(F)cc13)CN(C(=O)N1CCCCC1)CC2
Method in brief: as §1

[20] = compound: c1cc(OCCN2CCCCC2)cc(-c2n[nH]c3ccc(-c4nnc[nH]4)cc23)c1
Method in brief: as §1

UniProt P62333, sequence (P62333 whole entry, looked up): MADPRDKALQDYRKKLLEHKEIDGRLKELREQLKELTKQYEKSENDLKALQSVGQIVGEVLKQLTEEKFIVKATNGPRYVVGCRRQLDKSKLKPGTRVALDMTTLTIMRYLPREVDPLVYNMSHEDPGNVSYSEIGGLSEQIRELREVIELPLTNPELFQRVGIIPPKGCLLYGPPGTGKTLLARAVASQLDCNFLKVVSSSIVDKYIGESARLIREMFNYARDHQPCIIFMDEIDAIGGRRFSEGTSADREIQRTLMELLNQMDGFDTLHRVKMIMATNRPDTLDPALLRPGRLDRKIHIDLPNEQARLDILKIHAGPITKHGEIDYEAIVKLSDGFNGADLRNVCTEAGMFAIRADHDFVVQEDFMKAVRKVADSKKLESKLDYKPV
UniProt Q13131, sequence (Q13131 whole entry, looked up): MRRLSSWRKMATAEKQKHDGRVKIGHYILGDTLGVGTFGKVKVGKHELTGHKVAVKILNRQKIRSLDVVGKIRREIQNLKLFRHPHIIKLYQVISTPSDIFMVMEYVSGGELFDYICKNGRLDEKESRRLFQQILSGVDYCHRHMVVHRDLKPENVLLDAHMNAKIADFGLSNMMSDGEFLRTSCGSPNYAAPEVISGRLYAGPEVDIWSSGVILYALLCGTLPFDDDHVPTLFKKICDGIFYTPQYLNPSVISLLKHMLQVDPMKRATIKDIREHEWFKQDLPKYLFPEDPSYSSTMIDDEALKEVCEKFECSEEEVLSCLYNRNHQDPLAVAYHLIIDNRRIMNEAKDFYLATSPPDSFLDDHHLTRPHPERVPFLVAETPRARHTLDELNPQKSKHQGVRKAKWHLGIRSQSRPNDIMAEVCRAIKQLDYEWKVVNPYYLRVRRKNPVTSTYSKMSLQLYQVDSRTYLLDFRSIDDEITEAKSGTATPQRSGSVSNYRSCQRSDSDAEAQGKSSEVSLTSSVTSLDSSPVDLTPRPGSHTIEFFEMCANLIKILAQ
UniProt O15530, sequence (O15530 whole entry, looked up): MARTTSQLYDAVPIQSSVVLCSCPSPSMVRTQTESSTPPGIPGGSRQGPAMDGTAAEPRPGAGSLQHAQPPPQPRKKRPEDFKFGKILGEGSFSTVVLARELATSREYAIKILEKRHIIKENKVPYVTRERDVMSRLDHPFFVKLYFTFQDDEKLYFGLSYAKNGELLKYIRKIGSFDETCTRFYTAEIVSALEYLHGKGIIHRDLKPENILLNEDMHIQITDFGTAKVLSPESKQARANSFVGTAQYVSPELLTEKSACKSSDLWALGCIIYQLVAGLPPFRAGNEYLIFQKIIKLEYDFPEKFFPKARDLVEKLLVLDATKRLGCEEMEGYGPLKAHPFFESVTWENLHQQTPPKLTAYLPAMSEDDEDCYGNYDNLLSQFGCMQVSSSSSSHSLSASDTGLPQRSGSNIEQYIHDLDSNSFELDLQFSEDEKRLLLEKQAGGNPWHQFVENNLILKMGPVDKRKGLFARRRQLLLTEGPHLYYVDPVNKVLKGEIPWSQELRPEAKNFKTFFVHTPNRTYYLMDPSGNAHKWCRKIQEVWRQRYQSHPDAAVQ
UniProt Q969N2, sequence (Q969N2 whole entry, looked up): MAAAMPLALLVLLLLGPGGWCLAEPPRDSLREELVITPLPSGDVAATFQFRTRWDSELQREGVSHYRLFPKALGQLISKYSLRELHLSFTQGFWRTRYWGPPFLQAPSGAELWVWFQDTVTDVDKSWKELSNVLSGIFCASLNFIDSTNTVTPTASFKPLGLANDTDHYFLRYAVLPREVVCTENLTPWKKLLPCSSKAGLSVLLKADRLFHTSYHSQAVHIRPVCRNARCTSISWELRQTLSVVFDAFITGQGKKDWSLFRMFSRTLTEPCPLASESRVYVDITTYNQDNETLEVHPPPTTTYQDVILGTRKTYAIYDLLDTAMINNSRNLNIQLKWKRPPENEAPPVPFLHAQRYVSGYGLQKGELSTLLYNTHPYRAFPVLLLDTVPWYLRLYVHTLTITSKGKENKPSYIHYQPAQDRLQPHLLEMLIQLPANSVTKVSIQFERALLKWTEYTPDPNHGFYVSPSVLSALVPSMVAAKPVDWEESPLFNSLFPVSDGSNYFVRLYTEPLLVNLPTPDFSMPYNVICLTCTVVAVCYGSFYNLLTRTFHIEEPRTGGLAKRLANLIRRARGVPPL
UniProt P05771, sequence (P05771 whole entry, looked up): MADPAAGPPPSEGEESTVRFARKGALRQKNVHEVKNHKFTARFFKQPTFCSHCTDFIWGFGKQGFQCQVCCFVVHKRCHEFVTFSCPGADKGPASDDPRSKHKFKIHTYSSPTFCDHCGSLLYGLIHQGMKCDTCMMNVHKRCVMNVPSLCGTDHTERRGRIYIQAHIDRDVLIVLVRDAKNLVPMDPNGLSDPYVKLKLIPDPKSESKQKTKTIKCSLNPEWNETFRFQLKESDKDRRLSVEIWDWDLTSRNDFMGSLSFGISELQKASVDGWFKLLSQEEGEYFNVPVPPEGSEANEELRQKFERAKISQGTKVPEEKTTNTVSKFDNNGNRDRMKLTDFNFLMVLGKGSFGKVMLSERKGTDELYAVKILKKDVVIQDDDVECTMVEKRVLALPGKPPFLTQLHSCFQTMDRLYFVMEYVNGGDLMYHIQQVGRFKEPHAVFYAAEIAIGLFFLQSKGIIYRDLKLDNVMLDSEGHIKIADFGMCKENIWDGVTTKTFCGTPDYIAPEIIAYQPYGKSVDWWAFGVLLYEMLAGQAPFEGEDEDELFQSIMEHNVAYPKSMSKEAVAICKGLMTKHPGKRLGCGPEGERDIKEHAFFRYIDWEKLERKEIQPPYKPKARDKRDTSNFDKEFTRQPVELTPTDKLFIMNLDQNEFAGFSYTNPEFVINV
UniProt Q08752, sequence (Q08752 whole entry, looked up): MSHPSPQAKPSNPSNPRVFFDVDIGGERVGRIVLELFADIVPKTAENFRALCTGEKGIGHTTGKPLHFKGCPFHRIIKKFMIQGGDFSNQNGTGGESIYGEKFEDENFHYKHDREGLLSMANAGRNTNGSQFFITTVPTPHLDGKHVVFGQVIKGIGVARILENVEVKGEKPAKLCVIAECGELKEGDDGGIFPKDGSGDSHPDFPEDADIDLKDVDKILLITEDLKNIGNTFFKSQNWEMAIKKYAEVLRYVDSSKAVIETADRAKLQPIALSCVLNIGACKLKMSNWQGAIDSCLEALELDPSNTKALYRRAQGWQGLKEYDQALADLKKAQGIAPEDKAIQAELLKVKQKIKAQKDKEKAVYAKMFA
UniProt Q6GMV3, sequence (Q6GMV3 whole entry, looked up): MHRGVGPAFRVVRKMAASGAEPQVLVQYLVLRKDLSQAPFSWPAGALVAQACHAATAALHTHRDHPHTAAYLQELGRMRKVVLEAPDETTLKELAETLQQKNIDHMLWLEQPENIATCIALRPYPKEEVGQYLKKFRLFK
UniProt Q9BRP1, sequence (Q9BRP1 whole entry, looked up): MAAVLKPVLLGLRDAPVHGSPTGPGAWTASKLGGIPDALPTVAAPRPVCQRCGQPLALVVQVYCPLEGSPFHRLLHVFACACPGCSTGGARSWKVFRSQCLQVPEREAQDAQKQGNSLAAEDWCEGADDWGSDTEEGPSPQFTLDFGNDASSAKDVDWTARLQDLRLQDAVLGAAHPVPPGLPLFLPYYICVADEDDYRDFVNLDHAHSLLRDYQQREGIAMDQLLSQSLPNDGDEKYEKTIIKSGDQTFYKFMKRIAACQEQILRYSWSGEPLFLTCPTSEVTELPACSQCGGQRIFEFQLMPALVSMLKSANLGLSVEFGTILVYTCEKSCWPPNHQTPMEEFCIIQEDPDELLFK
UniProt Q9BRX2, sequence (Q9BRX2 whole entry, looked up): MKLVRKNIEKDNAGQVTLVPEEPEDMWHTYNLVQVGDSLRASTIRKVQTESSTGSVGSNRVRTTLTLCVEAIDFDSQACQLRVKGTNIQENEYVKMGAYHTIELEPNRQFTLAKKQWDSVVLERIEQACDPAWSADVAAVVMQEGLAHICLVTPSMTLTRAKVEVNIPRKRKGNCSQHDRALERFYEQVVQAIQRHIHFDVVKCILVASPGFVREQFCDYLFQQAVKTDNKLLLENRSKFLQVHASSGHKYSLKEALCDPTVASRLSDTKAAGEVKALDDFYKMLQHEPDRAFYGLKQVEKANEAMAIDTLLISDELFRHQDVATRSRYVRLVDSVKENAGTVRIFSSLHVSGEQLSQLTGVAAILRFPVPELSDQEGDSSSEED
UniProt Q9UBV8, sequence (Q9UBV8 whole entry, looked up): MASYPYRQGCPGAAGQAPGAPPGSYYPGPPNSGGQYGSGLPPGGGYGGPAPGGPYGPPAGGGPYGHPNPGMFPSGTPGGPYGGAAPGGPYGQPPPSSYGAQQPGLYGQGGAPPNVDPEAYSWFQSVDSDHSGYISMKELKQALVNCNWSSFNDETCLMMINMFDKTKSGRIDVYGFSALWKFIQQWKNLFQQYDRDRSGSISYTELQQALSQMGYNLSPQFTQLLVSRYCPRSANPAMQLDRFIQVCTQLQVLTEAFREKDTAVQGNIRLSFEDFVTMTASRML

Target | log2 fold change [1] | log2 fold change [2] | log2 fold change [3] | log2 fold change [4] | log2 fold change [5] | log2 fold change [6] | log2 fold change [7] | log2 fold change [8] | log2 fold change [9] | log2 fold change [10] | log2 fold change [11] | log2 fold change [12] | log2 fold change [13] | log2 fold change [14] | log2 fold change [15] | log2 fold change [16] | log2 fold change [17] | log2 fold change [18] | log2 fold change [19] | log2 fold change [20]
PPID (UniProt Q08752) | 0.015 | 0.075 | -0.113 | -0.13 | -0.206 | 0.062 | 0.023 | 0.076 | -0.148 | -0.005 | -0.073 | -0.075 | -0.093 | -0.065 | 0.049 | 0.108 | 0.108 | 0.095 | -0.028 | 0
PSMC6 (UniProt P62333) | 0.069 | 0.008 | -0.029 | 0.069 | 0.039 | -0.02 | -0.068 | 0.002 | 0.104 | -0.048 | 0.007 | 0.015 | 0.069 | 0.075 | -0.015 | -0.005 | -0.048 | -0.035 | 0.072 | -0.075
PRKCA (UniProt P17252) | -0.043 | -0.066 | -0.011 | -0.173 | -0.233 | -0.005 | 0.082 | -0.022 | -0.026 | 0.054 | -0.085 | -0.134 | -0.181 | -0.029 | 0.057 | 0.117 | 0.028 | -0.045 | -0.205 | -0.091
PRPF38B (UniProt Q5VTL8) | -0.016 | -0.015 | 0.049 | -1.9 (active) | -0.022 | -0.008 | 0.012 | -0.04 | -0.067 | 0.004 | -0.199 | -0.019 | 0.017 | -0.203 | 0.006 | 0.033 | 0.028 | -0.246 | -0.006 | -0.19
PGGHG (UniProt Q32M88) | -0.036 | -0.001 | 0.012 | 0.023 | 0.009 | -0.078 | -0.152 | 0.058 | -0.077 | 0.047 | -0.036 | -0.155 | -0.051 | 0.083 | -0.033 | 0.019 | -0.009 | 0.073 | -0.076 | 0.058
PDCD4 (UniProt Q53EL6) | 0.065 | -0.014 | 0.017 | 0.025 | -0.144 | 0.144 | 0.022 | 0.077 | -0.172 | 0.104 | -0.001 | 0.011 | -0.087 | -0.064 | -0.044 | 0.042 | 0.059 | 0.145 | -0.041 | 0.092
PTRHD1 (UniProt Q6GMV3) | -0.067 | 0.024 | 0.08 | -0.032 | -0.007 | -0.061 | 0.111 | 0.332 (active) | 0.028 | 0.043 | -0.02 | 0.037 | -0.009 | 0.03 | 0.095 | -0.099 | 0.026 | -0.006 | -0.065 | -0.006
PEF1 (UniProt Q9UBV8) | -0.106 | 0.089 | -0.005 | 0.012 | -0.047 | -0.013 | 0.132 | 0.113 | -0.126 | 0.099 | -0.029 | -0.026 | -0.219 | -0.036 | 0.128 | 0.01 | 0.045 | 0.028 | -0.103 | -0.02
PRKCB isoform 2 (UniProt P05771) | -0.037 | 0.025 | -0.022 | -0.3 (active) | -0.054 | 0.034 | 0.04 | 0 | -0.051 | 0.054 | -0.052 | -0.037 | -0.118 | -0.058 | 0.045 | 0.02 | 0.041 | 0.032 | -0.051 | 0.02
PDCD2L (UniProt Q9BRP1) | 0.026 | 0.077 | -0.137 | 0.035 | -0.122 | -0.062 | -0.022 | 0.015 | -0.13 | 0.018 | 0.058 | 1.21 (active) | -0.018 | -0.101 | 0.036 | 0.023 | 0.06 | 0 | -0.092 | -0.001
RAB11FIP1 (UniProt Q6WKZ4) | -0.042 | 0.12 | 0.049 | -0.198 | -0.037 | -0.172 | 0.008 | 0 | 0.003 | 0.003 | 0.019 | -0.121 | -0.086 | -0.009 | 0.041 | 0.091 | 0.065 | 0.016 | 0 | -0.07
PDPK1 (UniProt O15530) | -0.06 | 0.051 | -0.104 | 0.089 | -0.169 | -0.084 | 0.077 | 0.011 | -0.043 | 0.022 | 0.238 (active) | -0.111 | -0.314 (active) | -0.061 | 0.034 | 0.108 | 0.038 | -0.04 | 0.004 | -0.019
PSMD9 (UniProt O00233) | -0.038 | 0.199 | -0.011 | 0.016 | 0.037 | 0.008 | 0.018 | 0.034 | 0.04 | 0.009 | 0.041 | 0.017 | 0.022 | 0.072 | 0.017 | 0.086 | 0.029 | -0.013 | -0.027 | 0.005
PIGT (UniProt Q969N2) | -0.042 | 0 | -0.029 | 0.046 | -0.031 | -0.028 | -0.011 | 0.003 | -0.029 | -0.037 | -0.01 | -0.002 | -0.077 | -0.002 | 0.018 | 0.05 | 0.04 | 0 | -0.01 | -0.089
PRKAA1 isoform 2 (UniProt Q13131) | -0.096 | 0.035 | -0.029 | -0.206 (active) | -0.069 | -0.011 | 0.082 | 0.028 | -0.012 | -0.012 | -0.141 | -0.009 | -0.049 | -0.007 | 0.002 | 0.052 | 0.044 | -0.006 | -0.007 | -0.056
PELO (UniProt Q9BRX2) | 0.068 | 0.155 | -0.021 | -0.067 | -0.054 | -0.02 | 0.042 | 0.061 | -0.136 | -0.111 | -0.028 | -0.089 | -0.098 | -0.174 | 0.058 | 0.064 | 0.009 | 0.054 | 0.063 | -0.057
